# The panel holds about 83,000 compounds, 20% with a hit somewhere; the sample as a whole holds those more often.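 The endpoint reported here, percent growth, reads 100 for growth as untreated, 0 for no net growth and -100 for all cells dead.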 Values without a mark were called inactive. The source made the active and inactive calls. Rule for the calls: active = growth percent below 10; inactive = the rest.
# Tested on: HL-60(TB) leukemia
# Assay: NCI-60 one-dose screen, 48 h (100 = growth as untreated, 0 = no growth, -100 = all killed)
# Conditions: 10 µM unless noted
row,Structure (SMILES),growth
1,Cc1ccc(/C=N/Nc2nc(Nc3ccccc3)nc(Nc3ccc(S(N)(=O)=O)cc3)n2)cc1,75.2%
2,CN(C)CCCOc1c2ccc(Cl)cc2nc2c1oc1ccc(Cl)cc12,18.9%
3,CSc1nccc(-c2c(-c3ccc(F)c(OCc4ccc(F)cc4)c3)nc3sccn23)n1,78%
4,O=C(CCn1c[n+](CC(=O)c2ccc(-c3ccccc3)cc2)c2ccccc21)Nc1cccc2cccnc12,-42.3% (active)
5,COc1cc(/C=C/C(=O)c2ccc(C)cc2)ccc1Oc1nc(NCCO)nc(N2CCOCC2)n1,-26.7% (active)
6,C=CCn1c(SCC(=O)c2ccccc2)nnc1-c1c[nH]c2ccccc12,95.6%
7,O=C(/C=C/c1cn(-c2ccccc2)nc1-c1ccc(Cl)cc1)c1cc2ccccc2oc1=O,85.6%
8,COc1ccc(/C(=N\NC(N)=S)c2ccc(Cl)cc2)cc1OC,13.2%

# Reference: PubChem BioAssay (NCI)
